Records with an inconclusive call do not appear. Where a call stands in place of a potency, no number is given. The source made the active and inactive calls. Calls follow the shape of the full dose curve; tested in HEK293 reporter line.
Experiment: qHTS for Inhibitors of the Functional Ribonucleoprotein Complex (vRNP) of Lassa (LASV) Arenavirus: Viability assay - alamar blue signal for LASV Primary Screen (AID 1347083); also: nearly all actives have a fitted effect of over 80% in size
Conditions: cell viability, alamar blue fluorescence (LASV minigenome counter-screen); series mostly up to 57.5 µM

Compound | Potency | activity change, negative = reduced viability
COc1c(O)cc2c(c1O)[C@@H]1O[C@H](CO)[C@@H](O)[C@H](O)[C@H]1OC2=O | inactive | 
COc1cc([C@H]2Oc3cc([C@H]4Oc5cc(O)cc(O)c5C(=O)[C@H]4O)ccc3O[C@H]2CO)ccc1O | inactive | 
OC[C@H]1O[C@@H](Oc2cc(O)cc(C=Cc3ccc(O)cc3)c2)[C@H](O)[C@@H](O)[C@H]1O | inactive | 
CN(C)CCOc1ccc(-c2nc(-c3ccc4c(c3)CCC4=NO)c(-c3ccncc3)[nH]2)cc1 | inactive | 
CC1(C)S[C@H]2[C@H](NC(=O)[C@@H](N)c3ccc(O)cc3)C(=O)N2[C@@H]1C(=O)O | inactive | 
O=C(NNC(=O)c1ccc(CNS(=O)(=O)c2ccc(F)c(Cl)c2)cc1)c1ccccc1 | inactive | 
CNC[C@@H](O)[C@@H](O)[C@H](O)[C@H](O)CO | inactive | 
CC(C)(O)[C@H]1CC[C@@](C)([C@H]2[C@@H](O)C[C@@]3(C)[C@@H]4C[C@H](O[C@@H]5O[C@H](CO)[C@@H](O)[C@H](O)[C@@H]5O)[C@H]5C(C)(C)[C@@H](O[C@@H]6OC[C@@H](O)[C@H](O)[C@@H]6O)CC[C@@]56C[C@@]46CC[C@]23C)O1 | inactive | 
CC(C)(Cc1ccc2ccccc2c1)NC[C@@H](O)COc1cccc(Cl)c1C#N | inactive | 
CN(C)c1nc(Cc2ccc(NC(=O)c3ccc(C(F)(F)F)cc3)cc2)nc(N(C)C)c1CC(=O)O | inactive | 
CC(=O)O[C@]1(C(C)=O)CC[C@H]2[C@@H]3C=C(C)C4=CC(=O)CC[C@]4(C)[C@@H]3CC[C@@]21C | inactive | 
CC(C)(C)[C@H](NC(=O)c1ccc(N)c(Cl)c1)C(=O)N1CCC[C@@H]1C(=O)N[C@H](C#N)CC(=O)O |  | 2.61% [at 5.82 µM] (inactive)
CC1(C)[C@H]2CC[C@]3(C)[C@@H](C(=O)C=C4[C@@H]5C[C@@](C)(C(=O)O)CC[C@]5(C)CC[C@]43C)[C@@]2(C)CC[C@@H]1O | inactive | 
O=C(NCc1ccccc1)[C@H](Cc1ccccc1)NC(=O)[C@@H]1O[C@@H]1C(=O)NCCc1ccc(O)cc1 | inactive | 
COC1CCC(C(=O)c2ccc3nc4c(cc3c2)CCCO4)CC1 (stereo not given) | inactive | 
NC1CCC(Nc2nc(Nc3ccc(C(=O)N4CCCCC4)cc3)c3ncn(-c4cccc(F)c4)c3n2)CC1 (stereo not given) | inactive | 
Clc1cccc(-n2nnnc2NCc2ccccc2Oc2ccccn2)c1Cl | inactive | 
COc1cc(/C=C/C(=O)OC2CC3CCC2(C)C3(C)C)ccc1O (stereo not given) | inactive | 
C=CC1=C(C(=O)O)N2C(=O)[C@@H](NC(=O)C(=NO)c3csc(N)n3)[C@H]2SC1 | inactive | 
CCNC(=O)Nc1ccc(Oc2ncnc(N)c2C=NOC)cc1Cl | inactive | 

Compound | Potency | activity change, negative = reduced viability
O=C(O)[C@H](CC(=O)N1C[C@@H]2CCCC[C@H]2C1)Cc1ccccc1 | inactive | 
CC1C(=O)OC2C(O)C34C5CC(C(C)(C)C)C36C(OC(=O)C6O)OC4(C(=O)O5)C12O (stereo not given) | inactive | 
CCOC(=O)N1CCN([N+]([O-])=NOc2cc(ON=[N+]([O-])N3CCN(C(=O)OCC)CC3)c([N+](=O)[O-])cc2[N+](=O)[O-])CC1 | inactive | 
CCOC(=O)O[C@]1(C(=O)OCCl)CC[C@@H]2[C@H]3CCC4=CC(=O)C=C[C@]4(C)[C@@H]3[C@@H](O)C[C@@]21C | inactive | 
O=C1Nc2ccc(I)cc2C1=Cc1cc(Br)c(O)c(Br)c1 | inactive | 
O=C(C[C@@H]1CC=CCCC(=O)O[C@H](c2ccccc2)CNC1=O)NCc1ccc(Cl)cc1 | inactive | 
CON=C(C(=O)N[C@@H]1C(=O)N2C(C(=O)OCOC(=O)C(C)(C)C)=C(C=Cc3scnc3C)CS[C@H]12)c1csc(N)n1 | inactive | 
C=CC[N+]1([C@H]2C[C@H]3[C@@H]4CC[C@H]5C[C@H](O)[C@@H](N6CCOCC6)C[C@]5(C)[C@@H]4CC[C@]3(C)[C@H]2OC(C)=O)CCCC1 | inactive | 
C=C[C@@H]1CN2CCC1C[C@@H]2C(O)c1ccnc2ccc(OC)cc12 (stereo not given in full) | inactive | 
O=C(CS(=O)Cc1ccco1)NCC=CCOc1cc(CN2CCCCC2)ccn1 (stereo not given) | inactive | 
CC(=O)C1=C(O)C=C2Oc3c(C(C)=O)c(O)c(C)c(O)c3C2(C)C1=O (stereo not given) | inactive | 
COc1ccc(-c2coc3cc(O)ccc3c2=O)cc1 | inactive | 
NC(=O)NN=Cc1ccc([N+](=O)[O-])o1 | inactive | 
CC(=O)N[C@@H]1[C@H](O[C@@H]2c3ccc(c(Cl)c3)Oc3cc4cc(c3O[C@H]3O[C@H](CO)[C@@H](O)[C@H](O)[C@H]3NC(=O)CCCCCCCC(C)C)Oc3ccc(cc3Cl)C[C@H]3NC(=O)[C@H](N)c5ccc(O)c(c5)Oc5cc(O)cc(c5)[C@H](NC3=O)C(=O)N[C@H]4C(=O)N[C@H]3C(=O)N[C@@H]2C(=O)N[C@@H](C(=O)O)c2cc(O)cc(O[C@H]4O[C@H](CO)[C@@H](O)[C@H](O)[C@H]4O)c2-c2cc3ccc2O)O[C@H](CO)[C@@H](O)[C@@H]1O | inactive | 
O=C(O)C1=NC(C(=O)O)CC(C=CN2c3cc(O)c(OC4OC(CO)C(O)C(O)C4O)cc3CC2C(=O)O)=C1 (stereo not given) | inactive | 
C[N+]1(C)[C@@H]2C[C@@H](OC(=O)C(O)(c3cccs3)c3cccs3)C[C@H]1[C@@H]1O[C@@H]12 | inactive | 
COC(=O)[C@@H]1[C@H]2C[C@@H]3c4[nH]c5ccccc5c4CCN3C[C@@H]2CC[C@@H]1O | inactive | 
CN[C@@H]1[C@@H](O)[C@@H](O[C@@H]2[C@@H](O)[C@H](O[C@H]3O[C@H](CN)[C@@H](O)[C@H](O)[C@@H]3O)[C@@H](N)C[C@@H]2NC(=O)[C@@H](O)CN)OC[C@]1(C)O | inactive | 
CN(C1CCc2c(c3ccccc3n2CC(=O)O)C1)S(=O)(=O)c1ccc(F)cc1 (stereo not given) | inactive | 
CN(C)CCC=C1c2ccccc2COc2ccc(CC(=O)O)cc21 | inactive | 

— PubChem BioAssay (NCATS)
